Experimental findings from PubChem BioAssay (NCI) are described below.

Structures are written as SMILES. The panel holds about 83,000 compounds, 20% with a hit somewhere; the sample as a whole holds those more often.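 Treatment: one concentration, 48 hours, 96-well format. Scoring: percent growth, with anything below 10 considered active.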 Unmarked numbers belong to inactive results. Activity calls are given as the source filed them.

Some test systems named below: SR leukemia; RPMI-8226 leukemia; OVCAR-8 ovarian; OVCAR-5 ovarian; OVCAR-4 ovarian; SK-OV-3 ovarian; IGROV1 ovarian; OVCAR-3 ovarian; HS 578T breast; NCI/ADR-RES ovarian.
Holding throughout (test): NCI-60 one-dose screen, 48 h (100 = growth as untreated, 0 = no growth, -100 = all killed)
Holding throughout (conditions): 10 µM unless noted

As to `Cn1ccnc1C(=O)C(=O)Nc1ccc(CC(=O)Nc2ccccc2)cc1`, the growth with SR leukemia is 106%; in the test with RPMI-8226 leukemia, 107%; with OVCAR-8 ovarian, 109%; in the test on OVCAR-5 ovarian, 101%; in the test on OVCAR-4 ovarian it was 110%; with SK-OV-3 ovarian, 115%. Also, the growth in the test with IGROV1 ovarian is 103%; in the test with OVCAR-3 ovarian, 108%; with HS 578T breast it was 101%; with NCI/ADR-RES ovarian, 103%.
Turning to `CN([O-])c1nc(N(C)[O-])nc(N2CCOCC2)n1.CN([O-])c1nc(N(C)[OH2+])nc(N2CCOCC2)n1.[Fe+3]`, the growth with SR leukemia is 67.3% [100 µM]; in the test with RPMI-8226 leukemia, 81% [100 µM]; in the test with OVCAR-8 ovarian it was 85.6% [100 µM]; with OVCAR-5 ovarian it was 110% [100 µM]; in the test on OVCAR-4 ovarian it was 120% [100 µM]; in the test with SK-OV-3 ovarian, 110% [100 µM]. Moreover, the growth with IGROV1 ovarian was 112% [100 µM]; with OVCAR-3 ovarian it was 60% [100 µM]; with HS 578T breast, 98.2% [100 µM]; in the test with NCI/ADR-RES ovarian, 104% [100 µM].
Consider `O=C(CCCCCCN1CC(=O)N2[C@H](c3cc(Br)cs3)c3[nH]c4ccccc4c3C[C@H]2C1=O)NO`, for which the growth with SR leukemia is 17.2%; in the test with RPMI-8226 leukemia, 11.8%; with OVCAR-8 ovarian it was 28%; in the test with OVCAR-5 ovarian, 38%; in the test with OVCAR-4 ovarian it was 63%; in the test on SK-OV-3 ovarian it was 61.9%. For the same compound, the growth was 40.7% in the test on IGROV1 ovarian, 38.4% in the test on OVCAR-3 ovarian, 44.8% in the test with HS 578T breast and 78.9% in the test on NCI/ADR-RES ovarian.
Turning to `Brc1c2c(c(Br)c3ccccc13)CCCC2`, the growth was 99% in the test with SR leukemia; 100% in the test with RPMI-8226 leukemia; 91% with OVCAR-8 ovarian; 104% in the test with OVCAR-5 ovarian; 112% in the test on OVCAR-4 ovarian; 89.5% with SK-OV-3 ovarian. The growth in the test with IGROV1 ovarian is 98.1%; in the test on OVCAR-3 ovarian, 110%; in the test with HS 578T breast, 95.5%; with NCI/ADR-RES ovarian, 107%.
`O=C(COc1ccc(-c2nc3ccccc3[nH]2)cc1)N=Nc1c(O)[nH]c2ccc(Cl)cc12`: the growth in the test with SR leukemia was 11.2%; with RPMI-8226 leukemia, 57.4%; with OVCAR-8 ovarian, 11.9%; with OVCAR-5 ovarian, 104%; with OVCAR-4 ovarian it was 60.7%; in the test with SK-OV-3 ovarian, 103%. For the same compound, the growth with IGROV1 ovarian is 88%; in the test on OVCAR-3 ovarian, 63.7%; in the test on HS 578T breast it was 72.4%; in the test on NCI/ADR-RES ovarian it was 107%.
For `COc1ccc(-c2nc3c(c(-c4ccccc4)nn3-c3ccccc3)c(-c3ccc(N4CCN(C)CC4)cc3)c2C#N)cc1`, the growth in the test on SR leukemia is 63.3%; in the test on RPMI-8226 leukemia, 87.4%; with OVCAR-8 ovarian, 93.7%; with OVCAR-5 ovarian it was 104%; in the test on OVCAR-4 ovarian it was 107%; in the test with SK-OV-3 ovarian it was 109%. The growth in the test with IGROV1 ovarian was 93.8%; with OVCAR-3 ovarian it was 103%; in the test on HS 578T breast it was 100%; with NCI/ADR-RES ovarian, 93%.
Turning to `COc1ccc(C2c3sc4c(F)cccc4c3Oc3nc[nH]c(=O)c32)cc1` (stereo not given), the growth is 75.9% in the test on SR leukemia; 69.3% in the test on RPMI-8226 leukemia; 89% with OVCAR-8 ovarian; 83.6% in the test with OVCAR-5 ovarian; 85.4% in the test with OVCAR-4 ovarian; 97.4% in the test with SK-OV-3 ovarian. For the same compound, the growth in the test on IGROV1 ovarian was 45.7%; in the test on OVCAR-3 ovarian, 88.5%; in the test on HS 578T breast it was 83.1%; in the test on NCI/ADR-RES ovarian, 84.4%.
As to `CC(C)=CCC[C@](C)(O)[C@H]1CC[C@]2(C)[C@@H]1CC[C@@H]1[C@@]3(C)Cc4nccnc4C(C)(C)[C@@H]3CC[C@]12C`, the growth with SR leukemia was 43.7%; in the test with RPMI-8226 leukemia, 43.2%; with OVCAR-8 ovarian, 101%; with OVCAR-5 ovarian, 89.9%; in the test with OVCAR-4 ovarian, 90.1%; in the test on SK-OV-3 ovarian, 84.1%. For the same compound, the growth with IGROV1 ovarian was 104%; in the test with OVCAR-3 ovarian, 90.3%; in the test on HS 578T breast, 97.6%; in the test on NCI/ADR-RES ovarian it was 83.6%.
As to `CCOC(=O)CSc1ncnc2c1c(-c1ccccc1)c(-c1ccccc1)n2-c1ccc(C)cc1`, the growth was 80.4% in the test with SR leukemia; 37.8% with RPMI-8226 leukemia; 54.5% in the test with OVCAR-8 ovarian; 93.8% with OVCAR-5 ovarian; 80.4% in the test on OVCAR-4 ovarian; 56% with SK-OV-3 ovarian. The growth in the test on IGROV1 ovarian was 79.9%; in the test on OVCAR-3 ovarian it was 66.4%; with HS 578T breast, 81.7%; in the test with NCI/ADR-RES ovarian it was 98.4%.
Take `COc1ccc2c(O)c(/C=C3\N=Nc4ncccc43)oc2c1C[C@H]1CCNC[C@H]1F`: the growth was -40.2% (active) in the test with SR leukemia; 9.58% (active) in the test on RPMI-8226 leukemia; 5.11% (active) in the test with OVCAR-8 ovarian; 16% in the test on OVCAR-5 ovarian; 2.83% (active) in the test on OVCAR-4 ovarian; 21% in the test with SK-OV-3 ovarian. Moreover, the growth was 2.29% (active) in the test with IGROV1 ovarian, 1.29% (active) with OVCAR-3 ovarian, -6.5% (active) in the test on HS 578T breast and 31.3% in the test on NCI/ADR-RES ovarian.
With `N#CC1CCc2c(c(-c3cn[nH]c3C(F)(F)F)nc3c(F)cc4[nH]ncc4c23)C1` (stereo not given), the growth with SR leukemia was 14.5%; in the test on RPMI-8226 leukemia, 34.6%; in the test on OVCAR-8 ovarian it was 43%; in the test on OVCAR-5 ovarian, 63.2%; in the test with OVCAR-4 ovarian it was 59.7%; in the test with SK-OV-3 ovarian it was -1.91% (active). Moreover, the growth in the test with IGROV1 ovarian is -4.43% (active); in the test on OVCAR-3 ovarian it was 16.6%; with HS 578T breast, -8.7% (active); in the test with NCI/ADR-RES ovarian, 92.4%.
For `O=C(CCc1nnc(Cn2cnc3nc[nH]c3c2=O)o1)c1nc2ncccc2[nH]1`, the growth in the test on SR leukemia was 100%; in the test with RPMI-8226 leukemia, 99.6%; in the test on OVCAR-8 ovarian it was 100%; in the test on OVCAR-5 ovarian, 100%; in the test on OVCAR-4 ovarian, 99.4%; in the test with SK-OV-3 ovarian it was 107%. Further, the growth in the test with IGROV1 ovarian is 102%; with OVCAR-3 ovarian, 104%; with HS 578T breast, 93.2%; with NCI/ADR-RES ovarian, 100%.
